Values joined by “and” are separate entries in the source; they are usually repeats but may differ in a detail not shown here. Identical values can stand only once. Records with an inconclusive call do not appear. A structure can be active in one record and inactive in another. Active and inactive are the calls of the source. Rule for the calls, unless noted: active = hit-call score of the fitted dose curve at least 0.9, where 1 is the maximum; inactive = score below 0.9.
Key:
[1] = read-out: Tumor necrosis factor receptor 1 (TNFRSF1A), TNFRSF1A (gene 7132); assay: LTEA_HepaRG_TNFRSF1A: Life Technologies and Expression Analysis (LTEA) Assay for Tumor necrosis factor receptor 1 (TNFRSF1A) using HepaRG (AID 2283535); details: mRNA level, 48 h; actives raise or lower the signal
Summary of the method: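 mRNA measured by qRT-PCR (TaqMan, Fluidigm arrays) against ACTB/GAPDH/POLR2A housekeepers after 48 h chemical exposure of HepaRG cells. Top concentration 100 uM, half-log 8-point series, duplicates; vehicle 0.5% DMSO, both fit directions.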

[2] = read-out: Thyroid Hormone Responsive (THRSP), THRSP (gene 7069); assay: LTEA_HepaRG_THRSP: Life Technologies and Expression Analysis (LTEA) Assay for Thyroid Hormone Responsive (THRSP) using HepaRG (AID 2283536); details: mRNA level, 48 h; actives raise or lower the signal
Summary of the method: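 Cell model: human HepaRG, approx. 100,000 cells/well, 0.5% DMSO vehicle. Exposure lasts 48 h; phenobarbital 1 mM serves as induction positive control. Gene expression is measured by qRT-PCR against three endogenous control genes.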

[3] = read-out: Cellular tumor antigen p53 (Homo sapiens) (UniProt P04637); assay: LTEA_HepaRG_TP53: Life Technologies and Expression Analysis (LTEA) Assay for Tumor Protein P53 (TP53) using HepaRG (AID 2283537); details: mRNA level, 48 h; actives raise or lower the signal
Summary of the method: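 Differentiated HepaRG cells in serum-free induction medium exposed 48 h in duplicate to 8 half-log concentrations, top 100 uM, 0.5% DMSO. TP53 mRNA by TaqMan qRT-PCR (Fluidigm), normalized to ACTB, GAPDH, POLR2A; fitted bidirectionally versus DMSO.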

[4] = read-out: UDP glucuronosyltransferase (UGT1A1), UGT1A1 (gene 54658); assay: LTEA_HepaRG_UGT1A1: Life Technologies and Expression Analysis (LTEA) Assay for UDP glucuronosyltransferase (UGT1A1) using HepaRG (AID 2283538); details: mRNA level, 48 h; actives raise or lower the signal
Summary of the method: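 HepaRG, 48 h chemical exposure (top 100 uM, half-log 8-pt, 0.5% DMSO vehicle), duplicate wells; qRT-PCR (TaqMan, Fluidigm array) for UGT1A1 mRNA, housekeeping-normalized; bidirectional curve fit vs DMSO baseline.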

[5] = read-out: UDP glucuronosyltransferase (UGT1A6), UGT1A6 (gene 54578); assay: LTEA_HepaRG_UGT1A6: Life Technologies and Expression Analysis (LTEA) Assay for UDP glucuronosyltransferase (UGT1A6) using HepaRG (AID 2283539); details: mRNA level, 48 h; actives raise or lower the signal
Summary of the method: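 Expression was quantified by TaqMan qRT-PCR on Fluidigm arrays with ACTB/GAPDH/POLR2A normalization and bidirectional fitting against 0.5% DMSO. HepaRG cells (~100,000/well) were treated in duplicate for 48 h at eight half-log concentrations up to 100 uM in serum-free induction medium.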

[6] = read-out: X-box binding protein 1 (XBP1), XBP1 (gene 7494); assay: LTEA_HepaRG_XBP1: Life Technologies and Expression Analysis (LTEA) Assay for X-box binding protein 1 (XBP1) using HepaRG (AID 2283540); details: mRNA level, 48 h; actives raise or lower the signal
Summary of the method: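 XBP1 transcript by qRT-PCR (housekeeping-normalized: ACTB, GAPDH, POLR2A) after 48 h chemical treatment of HepaRG cells, 8-point half-log series topping at 100 uM, vehicle 0.5% DMSO. Gain and loss of signal fitted relative to DMSO.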

[7] = LTEA_HepaRG_LDH_cytotoxicity: Cytotoxicity Assessment in the Life Technologies and Expression Analysis (LTEA) Assay (AID 2283563; active = hit-call score of the fitted dose curve at least 0.9, where 1 is the maximum;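 for AC50: LDH activity released into spent culture medium as a marker of cell death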)
Summary of the method: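 LDH release into culture medium read after 48 h chemical treatment of HepaRG cells. Duplicate wells, eight-point half-log series topping at 100 uM, 0.5% DMSO vehicle and baseline.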

[8] = TOX21_p53_BLA_p2_viability: Viability Assessment in the Tox21 HCT-116 p53 Agonism Beta-lactamase Assay, Phase 2 (AID 2283591; active = hit-call score of the fitted dose curve at least 0.9, where 1 is the maximum;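 note: compound exposure lasted 16 h at 37 °C; actives lower the ATP signal meaning cytotoxicity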)
Summary of the method: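 HCT-116 p53-bla cells (4000/well) rested 5 h at 37C, then received compounds in DMSO (217-fold dilution) for 16 h at 37C, 5% CO2. After the CCF4 read, CellTiter-Glo was added; ATP luminescence was read after 30 min at room temperature.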

[9] = target: Cellular tumor antigen p53 (Homo sapiens) (UniProt P04637); assay: TOX21_p53_BLA_p2_ratio: Tox21 HCT-116 p53 Agonism Beta-lactamase Assay, Ratio, Phase 2 (AID 2283592; active = hit-call score of the fitted dose curve at least 0.9, where 1 is the maximum)
Chain of Cellular tumor antigen p53 (Homo sapiens) (P04637 whole entry, looked up): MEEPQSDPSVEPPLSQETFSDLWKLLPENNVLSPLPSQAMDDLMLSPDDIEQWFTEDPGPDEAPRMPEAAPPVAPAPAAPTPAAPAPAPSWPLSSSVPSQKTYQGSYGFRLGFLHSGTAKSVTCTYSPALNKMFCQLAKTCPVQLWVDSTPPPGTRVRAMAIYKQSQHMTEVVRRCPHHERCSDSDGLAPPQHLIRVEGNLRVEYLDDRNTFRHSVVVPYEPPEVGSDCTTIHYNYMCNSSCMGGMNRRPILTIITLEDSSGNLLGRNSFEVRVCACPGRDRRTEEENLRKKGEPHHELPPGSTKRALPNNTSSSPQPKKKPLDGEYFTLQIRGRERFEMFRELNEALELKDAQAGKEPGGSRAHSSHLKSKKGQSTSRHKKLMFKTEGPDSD
Summary of the method: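 Read-out is the blue/green (460/530 nm, 405 nm excitation) ratio after 2 h CCF4-AM loading, fitted as gain versus DMSO. Compounds, pinned at 217-fold dilution from DMSO stocks, stayed 16 h on HCT-116 beta-lactamase reporter cells seeded 5 h earlier.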

[10] = ATG_XTT_Cytotoxicity: Cytotoxicity Assessment in the Attagene TRANS-FACTORIAL HepG2 Assay (AID 2283584; active = hit-call score of the fitted dose curve at least 0.9, where 1 is the maximum)
Summary of the method: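 Viability endpoint from XTT after 24 h chemical exposure of reporter-transfected human HepG2 liver cells; signal loss fitted relative to DMSO negative control.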

Measured: AC50

O=c1c(-c2ccc(O)cc2)coc2cc(O)cc(O)c12
inactive: [1] | [2] | [3] | [4] | [5] | [6] | [7] | [8] | [9]
active: [9] 18 µM

CCCCCCCCCCCC[N+](C)(C)C
inactive: [1] | [2] | [6]
active: [3] 81.9 µM | [4] 88.3 µM | [5] 89.9 µM | [7] 90.4 µM | [8] 85.2 µM and 79.6 µM and 73.5 µM | [9] 14.7 µM and 14.2 µM and 14.1 µM

O=C(OCCCCCCOC(=O)c1ccccc1)c1ccccc1
inactive: [1] | [2] | [3] | [4] | [5] | [6] | [7]

CCCCCCCCCCCCO
inactive: [1] | [2] | [3] | [4] | [5] | [6] | [7] | [9]

c1ccc2n[nH]nc2c1
inactive: [1] | [2] | [3] | [4] | [5] | [6] | [7] | [10] | [8] | [9]

CCN(Cc1cccnc1)C(=O)c1cccc(Cl)c1[C@]1(C)C(=O)N(Cc2ccc(OC)cc2OC)c2ccc(Cl)cc21
active: [2] 24 µM | [3] 11.6 µM | [4] 25.2 µM | [5] 16.7 µM | [6] 24.6 µM | [7] 25.5 µM | [9] 43.2 µM
inactive: [1] | [8]

CC1=CC(=O)/C(=C(/C)O)C(=O)O1
inactive: [1] | [2] | [3] | [4] | [5] | [6] | [7]

CC[C@H](NC(=O)c1cc(F)ccc1NS(=O)(=O)c1cccc2cccnc12)c1ccccc1
inactive: [1] | [2] | [3] | [6] | [7] | [9]
active: [4] 11.1 µM | [5] 47.8 µM

CC(C)(c1cc(Br)c(O)c(Br)c1)c1cc(Br)c(O)c(Br)c1
active: [3] 89.2 µM | [4] 78.2 µM | [7] 58.3 µM | [9] 54.6 µM and 64.2 µM and 60.5 µM
inactive: [1] | [2] | [5] | [6]

COCC(C)OCC(C)OCC(C)O (stereo unspecified)
inactive: [1] | [2] | [3] | [4] | [5] | [6] | [7] | [10]

CC(C)(O)c1ccc(CNC(=O)c2cccnc2Oc2ccc3nonc3c2)cc1
active: [2] 60.8 µM | [4] 9.41 µM
inactive: [1] | [3] | [5] | [6] | [7] | [8] | [9]

O=C(O)Cc1cc(I)c(Oc2ccc(O)c(I)c2)c(I)c1
inactive: [1] | [7]
active: [2] 81.7 µM | [3] 79.6 µM | [4] 95.7 µM | [5] 77.9 µM | [6] 75 µM | [8] 2.06 µM and 5.75 µM | [9] 899 nM and 4.4 µM

O=c1[nH]sc2ccccc12
inactive: [1] | [2] | [3] | [4] | [5] | [6] | [7] | [8] | [9]

CC(C)(C)c1cc(/C=C2\SC(N)=NC2=O)cc(C(C)(C)C)c1O
inactive: [2] | [3] | [6]
active: [1] 15.8 µM | [4] 93.5 µM | [5] 22.1 µM | [7] 37.3 µM | [8] 77.9 µM | [9] 50.7 µM

Cc1c2ccccc2c(C)c2c1ccc1ccccc12
inactive: [1] | [6] | [7]
active: [2] 75.4 µM | [3] 54.1 µM | [4] 0.714 µM | [5] 35 µM | [9] 14.6 µM and 37.7 µM

CCCCCCCCN(C)CCCCCCCC
inactive: [1] | [2] | [3] | [4] | [5] | [6] | [7] | [9]

COc1cccc([C@H](O)C2CCN(CCc3ccc(F)cc3)CC2)c1OC
inactive: [1] | [2] | [3] | [4] | [5] | [6] | [7]

O=CCCCC=O
inactive: [1] | [2] | [3] | [4] | [5] | [6] | [7] | [10] | [9]

CN(C)c1ccc(C(=C2C=CC(=[N+](C)C)C=C2)c2ccc(N(C)C)cc2)cc1
inactive: [6]
active: [1] 8.56 µM | [2] 2.48 µM | [3] 23.3 µM | [4] 16.8 µM | [5] 10.4 µM | [7] 9.3 µM | [8] 23.6 µM and 19.1 µM and 23 µM | [9] 33.6 µM and 32.8 µM and 7.06 µM
